# Data: PMC7862700, “An all-to-all approach to the identification of sequence-specific readers for epigenetic DNA modifications on cytosine”
# Assays:
# Assay in all cases: DAPPL (digital affinity profiling via proximity ligation, sequencing); 10 mM Tris-HCl pH 7.5, 50 mM NaCl, 1 mM DTT, 4% glycerol, room temperature, 30 min; GST-TFs on glutathione beads, 16-mer random dsDNA library, 0.1% formaldehyde crosslink after washing; high values mean tight binding
# [1] = biological target: T1, FLI1 (Homo sapiens, UniProt Q01543 1-452); conditions: protein: recombinant; tags: N-terminal GST; dsDNA, one strand shown
# T1 sequence: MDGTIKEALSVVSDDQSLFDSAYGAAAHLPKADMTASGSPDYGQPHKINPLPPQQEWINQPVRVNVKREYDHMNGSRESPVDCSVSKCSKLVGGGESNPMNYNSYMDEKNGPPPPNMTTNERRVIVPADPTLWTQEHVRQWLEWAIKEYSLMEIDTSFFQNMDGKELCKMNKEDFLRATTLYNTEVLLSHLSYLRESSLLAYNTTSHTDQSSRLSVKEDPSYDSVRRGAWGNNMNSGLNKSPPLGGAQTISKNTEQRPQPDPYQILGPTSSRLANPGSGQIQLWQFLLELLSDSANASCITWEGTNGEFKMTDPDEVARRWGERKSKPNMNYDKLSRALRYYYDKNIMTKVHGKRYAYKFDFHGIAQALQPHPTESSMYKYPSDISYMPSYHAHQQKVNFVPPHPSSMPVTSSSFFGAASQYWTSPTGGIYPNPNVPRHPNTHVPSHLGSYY
# In short: (§1)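 Sequencing on an Illumina NextSeq500 followed washing, crosslinking with 0.1% formaldehyde, proximity ligation (BsaI/T4 ligase, 1 h, 37 °C) and PCR amplification of pools that had been incubated for 30 min at room temperature with 200 nmole of a random double-stranded 16-mer DNA library in Tris/NaCl/DTT/glycerol buffer. Each pool held DNA-barcoded human transcription factors, expressed in yeast as GST fusions and captured on glutathione beads, plus a tag-only sample. Binding signal is a hexamer's read frequency for a factor divided by its frequency in the tag-only sample.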
# [2] = biological target: T2, ELK1 (Homo sapiens, UniProt P19419 1-428); conditions: protein: recombinant; tags: N-terminal GST; dsDNA, one strand shown
# T2 sequence: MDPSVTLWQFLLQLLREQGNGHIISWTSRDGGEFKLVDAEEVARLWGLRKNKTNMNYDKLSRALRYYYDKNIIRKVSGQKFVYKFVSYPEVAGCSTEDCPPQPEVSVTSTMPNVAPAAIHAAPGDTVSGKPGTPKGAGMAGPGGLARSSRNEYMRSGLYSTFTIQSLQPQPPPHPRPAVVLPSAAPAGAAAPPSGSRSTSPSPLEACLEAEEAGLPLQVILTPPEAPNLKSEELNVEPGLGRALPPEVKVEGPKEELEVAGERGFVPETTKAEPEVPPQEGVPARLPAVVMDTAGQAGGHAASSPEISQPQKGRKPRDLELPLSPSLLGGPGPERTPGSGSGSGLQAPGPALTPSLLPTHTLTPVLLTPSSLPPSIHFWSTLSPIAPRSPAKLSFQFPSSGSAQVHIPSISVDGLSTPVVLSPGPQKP
# In short: as §1
# [3] = biological target: T3, GABPA (Homo sapiens, UniProt Q06546 1-454); conditions: protein: recombinant; tags: N-terminal GST; dsDNA, one strand shown
# T3 sequence: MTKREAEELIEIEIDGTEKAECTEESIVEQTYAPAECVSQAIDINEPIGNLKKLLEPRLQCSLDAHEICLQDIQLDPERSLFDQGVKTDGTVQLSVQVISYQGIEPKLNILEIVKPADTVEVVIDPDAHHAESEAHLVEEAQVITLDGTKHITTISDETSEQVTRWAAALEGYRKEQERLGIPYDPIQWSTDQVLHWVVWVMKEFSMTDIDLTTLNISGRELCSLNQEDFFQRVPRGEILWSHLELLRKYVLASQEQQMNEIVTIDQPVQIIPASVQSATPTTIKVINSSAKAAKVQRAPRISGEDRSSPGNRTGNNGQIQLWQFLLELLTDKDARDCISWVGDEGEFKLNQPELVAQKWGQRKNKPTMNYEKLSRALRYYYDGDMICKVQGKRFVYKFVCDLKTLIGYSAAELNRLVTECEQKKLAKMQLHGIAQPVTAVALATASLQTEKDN
# In short: as §1
# [4] = biological target: T4, ERG (Homo sapiens, UniProt P11308 1-479); conditions: protein: recombinant; tags: N-terminal GST; dsDNA, one strand shown
# T4 sequence: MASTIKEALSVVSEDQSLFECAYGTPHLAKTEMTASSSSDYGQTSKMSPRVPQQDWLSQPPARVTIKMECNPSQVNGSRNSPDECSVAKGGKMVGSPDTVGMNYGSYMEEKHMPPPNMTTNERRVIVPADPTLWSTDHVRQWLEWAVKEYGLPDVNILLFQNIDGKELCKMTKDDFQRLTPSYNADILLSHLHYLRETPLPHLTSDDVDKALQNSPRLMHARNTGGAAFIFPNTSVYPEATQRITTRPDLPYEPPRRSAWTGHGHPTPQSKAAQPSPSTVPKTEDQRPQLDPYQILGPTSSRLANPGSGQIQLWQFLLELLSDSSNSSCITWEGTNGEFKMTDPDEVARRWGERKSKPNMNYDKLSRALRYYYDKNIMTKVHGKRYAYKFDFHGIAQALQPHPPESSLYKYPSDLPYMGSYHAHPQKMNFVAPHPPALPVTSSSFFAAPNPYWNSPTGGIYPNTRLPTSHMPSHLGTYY
# In short: as §1
# [5] = biological target: ELF1 (Homo sapiens, UniProt P32519 1-619); conditions: protein: recombinant; tags: N-terminal GST; dsDNA, one strand shown
# ELF1, sequence (P32519 whole entry): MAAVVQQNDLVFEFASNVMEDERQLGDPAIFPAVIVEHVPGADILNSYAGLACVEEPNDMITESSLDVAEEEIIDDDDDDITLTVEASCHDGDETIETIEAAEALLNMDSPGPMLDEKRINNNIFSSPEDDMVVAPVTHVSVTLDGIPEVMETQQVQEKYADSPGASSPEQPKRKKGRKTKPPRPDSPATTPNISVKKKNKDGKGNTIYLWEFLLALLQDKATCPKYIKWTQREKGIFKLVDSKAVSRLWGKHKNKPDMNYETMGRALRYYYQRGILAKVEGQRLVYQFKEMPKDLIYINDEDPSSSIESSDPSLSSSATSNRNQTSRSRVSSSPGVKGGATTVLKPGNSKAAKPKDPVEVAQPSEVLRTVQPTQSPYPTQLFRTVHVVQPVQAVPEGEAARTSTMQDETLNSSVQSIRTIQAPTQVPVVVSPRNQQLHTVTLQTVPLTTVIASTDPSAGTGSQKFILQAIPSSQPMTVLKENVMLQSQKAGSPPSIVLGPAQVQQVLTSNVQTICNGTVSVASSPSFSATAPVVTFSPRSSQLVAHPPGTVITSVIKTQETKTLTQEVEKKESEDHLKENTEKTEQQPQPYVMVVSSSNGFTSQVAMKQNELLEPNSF
# In short: as §1
# [6] = biological target: T5, EHF (Homo sapiens, UniProt Q9NZC4 1-300); conditions: protein: recombinant; tags: N-terminal GST; dsDNA, one strand shown
# T5 sequence: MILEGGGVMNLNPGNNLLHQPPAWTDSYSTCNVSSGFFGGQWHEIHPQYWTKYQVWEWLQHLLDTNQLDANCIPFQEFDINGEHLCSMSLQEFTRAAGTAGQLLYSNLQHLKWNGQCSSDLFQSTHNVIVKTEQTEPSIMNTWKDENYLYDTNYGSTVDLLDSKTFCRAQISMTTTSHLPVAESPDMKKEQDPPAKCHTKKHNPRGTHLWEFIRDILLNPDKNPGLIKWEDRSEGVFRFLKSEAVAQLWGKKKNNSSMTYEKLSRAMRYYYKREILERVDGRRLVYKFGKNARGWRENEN
# In short: as §1
# [7] = biological target: SPI1 (Homo sapiens, UniProt P17947 1-270); conditions: protein: recombinant; tags: N-terminal GST; dsDNA, one strand shown
# In short: as §1
# [8] = biological target: SPIB (Homo sapiens, UniProt Q01892 1-262); conditions: protein: recombinant; tags: N-terminal GST; dsDNA, one strand shown
# SPIB, sequence (Q01892 whole entry): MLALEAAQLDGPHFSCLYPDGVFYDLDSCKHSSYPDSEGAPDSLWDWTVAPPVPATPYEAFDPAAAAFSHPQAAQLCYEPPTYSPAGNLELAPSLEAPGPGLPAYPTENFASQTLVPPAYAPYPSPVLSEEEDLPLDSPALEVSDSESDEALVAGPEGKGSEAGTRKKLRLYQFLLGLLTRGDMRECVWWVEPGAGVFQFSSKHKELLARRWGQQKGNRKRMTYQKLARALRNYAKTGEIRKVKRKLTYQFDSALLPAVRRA
# In short: as §1
# [9] = biological target: T6, ELK3 (Homo sapiens, UniProt P41970 1-407); conditions: protein: recombinant; tags: N-terminal GST; dsDNA, one strand shown
# T6 sequence: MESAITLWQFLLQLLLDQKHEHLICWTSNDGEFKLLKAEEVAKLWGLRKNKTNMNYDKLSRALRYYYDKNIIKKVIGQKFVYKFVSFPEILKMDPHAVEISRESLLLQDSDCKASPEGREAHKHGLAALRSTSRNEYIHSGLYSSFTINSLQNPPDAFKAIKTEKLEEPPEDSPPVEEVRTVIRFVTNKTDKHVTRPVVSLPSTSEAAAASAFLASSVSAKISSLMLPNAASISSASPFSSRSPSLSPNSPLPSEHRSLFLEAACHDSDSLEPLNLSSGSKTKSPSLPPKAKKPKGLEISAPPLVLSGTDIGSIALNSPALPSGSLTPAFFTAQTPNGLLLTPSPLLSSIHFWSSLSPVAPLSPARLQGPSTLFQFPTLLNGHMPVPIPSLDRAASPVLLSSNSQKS
# In short: as §1
# [10] = biological target: T7, FEV (Homo sapiens, UniProt Q99581 1-238); conditions: protein: recombinant; tags: N-terminal GST; dsDNA, one strand shown
# T7 sequence: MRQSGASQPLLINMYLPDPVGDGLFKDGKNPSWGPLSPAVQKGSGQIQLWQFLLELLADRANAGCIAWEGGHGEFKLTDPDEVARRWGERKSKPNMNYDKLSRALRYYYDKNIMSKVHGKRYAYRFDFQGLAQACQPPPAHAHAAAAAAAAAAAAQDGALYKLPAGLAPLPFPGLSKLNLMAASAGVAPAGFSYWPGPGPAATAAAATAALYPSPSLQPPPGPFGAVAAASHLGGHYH
# In short: as §1
# [11] = biological target: ETV5 (Homo sapiens, UniProt P41161 1-510); conditions: protein: recombinant; tags: N-terminal GST; dsDNA, one strand shown
# ETV5, sequence (P41161 whole entry): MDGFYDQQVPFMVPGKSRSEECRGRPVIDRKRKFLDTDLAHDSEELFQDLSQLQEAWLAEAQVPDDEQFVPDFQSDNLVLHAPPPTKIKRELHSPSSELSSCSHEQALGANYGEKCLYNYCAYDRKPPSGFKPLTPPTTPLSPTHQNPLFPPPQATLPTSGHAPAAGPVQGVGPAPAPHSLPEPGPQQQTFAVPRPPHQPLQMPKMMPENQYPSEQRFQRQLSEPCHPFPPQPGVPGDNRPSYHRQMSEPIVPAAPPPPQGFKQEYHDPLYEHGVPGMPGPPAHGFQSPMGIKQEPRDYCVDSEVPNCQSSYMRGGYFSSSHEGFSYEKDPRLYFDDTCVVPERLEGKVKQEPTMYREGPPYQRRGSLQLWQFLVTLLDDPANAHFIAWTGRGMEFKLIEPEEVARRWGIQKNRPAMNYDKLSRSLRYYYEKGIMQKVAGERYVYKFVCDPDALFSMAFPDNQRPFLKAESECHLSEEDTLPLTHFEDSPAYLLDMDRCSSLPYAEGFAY
# In short: as §1
# [12] = biological target: HSF1 (Homo sapiens, UniProt Q00613 1-529); conditions: protein: recombinant; tags: N-terminal GST; chain copies: 3; dsDNA, one strand shown
# HSF1, sequence (Q00613 whole entry): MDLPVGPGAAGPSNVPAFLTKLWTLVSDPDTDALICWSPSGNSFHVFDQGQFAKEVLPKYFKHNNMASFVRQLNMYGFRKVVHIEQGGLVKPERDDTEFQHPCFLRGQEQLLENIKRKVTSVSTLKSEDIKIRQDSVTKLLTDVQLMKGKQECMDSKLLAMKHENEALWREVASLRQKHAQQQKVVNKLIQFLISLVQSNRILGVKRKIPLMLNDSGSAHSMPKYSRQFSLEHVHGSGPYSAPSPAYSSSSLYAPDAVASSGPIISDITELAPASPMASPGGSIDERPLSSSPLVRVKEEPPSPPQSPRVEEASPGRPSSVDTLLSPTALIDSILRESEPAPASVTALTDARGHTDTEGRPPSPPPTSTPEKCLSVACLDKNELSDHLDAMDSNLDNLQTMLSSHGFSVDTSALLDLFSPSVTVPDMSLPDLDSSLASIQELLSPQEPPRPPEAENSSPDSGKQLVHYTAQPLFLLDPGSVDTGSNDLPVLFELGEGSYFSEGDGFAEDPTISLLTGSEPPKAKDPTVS
# In short: as §1
# [13] = biological target: T8, SPIC (Homo sapiens, UniProt Q8N5J4 1-248); conditions: protein: recombinant; tags: N-terminal GST; dsDNA, one strand shown
# T8 sequence: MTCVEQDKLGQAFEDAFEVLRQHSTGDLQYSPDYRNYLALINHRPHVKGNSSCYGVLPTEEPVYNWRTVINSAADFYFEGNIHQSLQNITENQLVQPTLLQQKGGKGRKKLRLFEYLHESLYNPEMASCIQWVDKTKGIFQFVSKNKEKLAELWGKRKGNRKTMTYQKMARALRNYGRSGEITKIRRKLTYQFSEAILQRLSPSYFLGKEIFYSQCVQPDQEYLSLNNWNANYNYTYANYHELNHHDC
# In short: as §1
# [14] = biological target: ELF4 (Homo sapiens, UniProt Q99607 1-663); conditions: protein: recombinant; tags: N-terminal GST; dsDNA, one strand shown
# ELF4, sequence (Q99607 whole entry): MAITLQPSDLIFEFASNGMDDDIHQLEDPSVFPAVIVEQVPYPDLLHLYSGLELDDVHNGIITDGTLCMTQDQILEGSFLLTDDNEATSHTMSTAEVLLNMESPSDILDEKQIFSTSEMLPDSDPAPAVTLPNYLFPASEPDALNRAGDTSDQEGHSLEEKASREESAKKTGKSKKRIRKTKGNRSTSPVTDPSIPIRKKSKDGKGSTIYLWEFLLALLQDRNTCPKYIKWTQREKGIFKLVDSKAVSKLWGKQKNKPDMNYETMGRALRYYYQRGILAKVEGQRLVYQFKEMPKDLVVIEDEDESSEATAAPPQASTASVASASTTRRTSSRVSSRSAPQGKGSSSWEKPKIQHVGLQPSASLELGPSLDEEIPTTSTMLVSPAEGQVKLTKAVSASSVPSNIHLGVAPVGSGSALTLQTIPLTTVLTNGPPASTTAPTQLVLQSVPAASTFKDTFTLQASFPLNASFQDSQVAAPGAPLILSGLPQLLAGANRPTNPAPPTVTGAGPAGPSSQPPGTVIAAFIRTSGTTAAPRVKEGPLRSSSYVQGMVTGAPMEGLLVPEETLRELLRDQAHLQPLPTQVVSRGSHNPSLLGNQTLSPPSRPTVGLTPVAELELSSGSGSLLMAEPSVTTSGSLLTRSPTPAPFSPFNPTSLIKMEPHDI
# In short: as §1
# [15] = biological target: T9, ELK4 (Homo sapiens, UniProt P28324-2 1-405); conditions: protein: recombinant; tags: N-terminal GST; dsDNA, one strand shown
# T9 sequence: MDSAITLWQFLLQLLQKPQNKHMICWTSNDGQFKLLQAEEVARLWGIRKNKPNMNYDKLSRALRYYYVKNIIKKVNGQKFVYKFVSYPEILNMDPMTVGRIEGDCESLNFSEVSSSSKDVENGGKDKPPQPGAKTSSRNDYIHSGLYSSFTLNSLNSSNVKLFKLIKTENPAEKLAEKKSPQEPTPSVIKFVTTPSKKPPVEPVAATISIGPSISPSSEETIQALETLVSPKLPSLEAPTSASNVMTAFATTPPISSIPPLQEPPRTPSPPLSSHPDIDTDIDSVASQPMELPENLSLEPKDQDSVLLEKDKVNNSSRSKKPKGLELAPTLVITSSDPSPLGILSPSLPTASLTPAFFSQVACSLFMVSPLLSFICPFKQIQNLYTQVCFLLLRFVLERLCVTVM
# In short: as §1
# [16] = biological target: T10, ETV2 (Homo sapiens, UniProt O00321 1-342); conditions: protein: recombinant; tags: N-terminal GST; dsDNA, one strand shown
# T10 sequence: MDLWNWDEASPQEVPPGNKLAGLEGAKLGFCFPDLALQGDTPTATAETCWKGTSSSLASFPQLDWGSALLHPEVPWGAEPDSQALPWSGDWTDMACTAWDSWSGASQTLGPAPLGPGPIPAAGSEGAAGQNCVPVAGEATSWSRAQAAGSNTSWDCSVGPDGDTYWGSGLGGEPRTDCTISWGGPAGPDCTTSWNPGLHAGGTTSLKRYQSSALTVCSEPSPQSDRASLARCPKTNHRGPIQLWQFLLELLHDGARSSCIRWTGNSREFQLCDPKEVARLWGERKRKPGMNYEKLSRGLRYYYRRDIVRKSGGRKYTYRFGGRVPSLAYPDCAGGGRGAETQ
# In short: as §1
# [17] = biological target: T11, ELF3 (Homo sapiens, UniProt P78545 1-371); conditions: protein: recombinant; tags: N-terminal GST; dsDNA, one strand shown
# T11 sequence: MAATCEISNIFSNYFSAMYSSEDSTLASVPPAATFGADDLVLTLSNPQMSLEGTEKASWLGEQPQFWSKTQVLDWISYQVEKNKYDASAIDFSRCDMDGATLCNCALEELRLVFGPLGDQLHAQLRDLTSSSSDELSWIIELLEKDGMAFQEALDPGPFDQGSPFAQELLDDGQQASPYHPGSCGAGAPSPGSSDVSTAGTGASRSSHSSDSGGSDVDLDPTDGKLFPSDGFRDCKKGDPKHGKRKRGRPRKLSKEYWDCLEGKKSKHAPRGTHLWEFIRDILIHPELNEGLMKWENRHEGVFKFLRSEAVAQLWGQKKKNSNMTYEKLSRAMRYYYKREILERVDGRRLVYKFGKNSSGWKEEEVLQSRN
# In short: as §1
# [18] = biological target: CRX (Homo sapiens, UniProt O43186 1-299); conditions: protein: recombinant; tags: N-terminal GST; dsDNA, one strand shown
# CRX, sequence (O43186 whole entry): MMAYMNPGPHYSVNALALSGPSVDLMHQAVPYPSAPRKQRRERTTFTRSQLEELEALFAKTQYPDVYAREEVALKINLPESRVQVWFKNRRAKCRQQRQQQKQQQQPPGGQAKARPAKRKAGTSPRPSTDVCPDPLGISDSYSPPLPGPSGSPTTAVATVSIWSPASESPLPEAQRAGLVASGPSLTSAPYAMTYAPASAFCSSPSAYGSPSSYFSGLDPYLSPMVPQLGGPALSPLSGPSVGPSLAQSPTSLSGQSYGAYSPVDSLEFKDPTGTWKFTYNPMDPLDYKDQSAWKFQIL
# In short: as §1
# [19] = biological target: ETV1 (Homo sapiens, UniProt P50549 1-477); conditions: protein: recombinant; tags: N-terminal GST; dsDNA, one strand shown
# ETV1, sequence (P50549 whole entry): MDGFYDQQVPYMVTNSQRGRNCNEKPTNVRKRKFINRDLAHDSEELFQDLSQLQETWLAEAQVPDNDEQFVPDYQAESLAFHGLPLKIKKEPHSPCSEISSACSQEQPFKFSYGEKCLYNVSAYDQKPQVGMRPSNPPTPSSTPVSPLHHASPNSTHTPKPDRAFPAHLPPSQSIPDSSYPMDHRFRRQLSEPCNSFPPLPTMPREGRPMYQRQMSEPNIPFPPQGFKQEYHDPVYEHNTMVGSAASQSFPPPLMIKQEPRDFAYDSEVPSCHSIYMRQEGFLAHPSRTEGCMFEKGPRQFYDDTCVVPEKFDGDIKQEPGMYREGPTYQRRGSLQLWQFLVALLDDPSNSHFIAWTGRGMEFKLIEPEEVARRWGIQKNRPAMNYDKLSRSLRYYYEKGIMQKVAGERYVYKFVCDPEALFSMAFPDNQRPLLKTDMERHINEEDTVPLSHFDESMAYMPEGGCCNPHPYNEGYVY
# In short: as §1
sequence,measurement,setting,value
AAAGAC,binding signal,[1],"1.06 fold enrichment (6-mer frequency, TF over GST control)"
same,binding signal,[2],"1.07 fold enrichment (6-mer frequency, TF over GST control)"
same,binding signal,[3],"1.02 fold enrichment (6-mer frequency, TF over GST control)"
same,binding signal,[4],"1.07 fold enrichment (6-mer frequency, TF over GST control)"
same,binding signal,[5],"1 fold enrichment (6-mer frequency, TF over GST control)"
same,binding signal,[6],"1.05 fold enrichment (6-mer frequency, TF over GST control)"
same,binding signal,[7],"1.1 fold enrichment (6-mer frequency, TF over GST control)"
same,binding signal,[8],"1.08 fold enrichment (6-mer frequency, TF over GST control)"
same,binding signal,[9],"1.02 fold enrichment (6-mer frequency, TF over GST control)"
same,binding signal,[10],"1.06 fold enrichment (6-mer frequency, TF over GST control)"
same,binding signal,[11],"1.05 fold enrichment (6-mer frequency, TF over GST control)"
same,binding signal,[12],"1.11 fold enrichment (6-mer frequency, TF over GST control)"
same,binding signal,[13],"1.01 fold enrichment (6-mer frequency, TF over GST control)"
same,binding signal,[14],"1.04 fold enrichment (6-mer frequency, TF over GST control)"
same,binding signal,[15],"1.04 fold enrichment (6-mer frequency, TF over GST control)"
same,binding signal,[16],"1.03 fold enrichment (6-mer frequency, TF over GST control)"
same,binding signal,[17],"1.01 fold enrichment (6-mer frequency, TF over GST control)"
same,binding signal,[18],"1.13 fold enrichment (6-mer frequency, TF over GST control)"
same,binding signal,[19],"1.03 fold enrichment (6-mer frequency, TF over GST control)"
